The values that follow come from PubChem BioAssay (EPA / NIEHS).

Where “and” joins values, the source holds several entries; their conditions need not be identical. Equal values may be shown once. Calls of active or inactive are those of the source. How the source made its calls: active means hit-call score of the fitted dose curve at least 0.9, where 1 is the maximum; inactive means score below 0.9.

Read-out in the assay: ABC Transporter (ABCB1), ABCB1 (gene 5243)
The assay can be described thus: LTEA_HepaRG_ABCB1: Life Technologies and Expression Analysis (LTEA) Assay for ABC Transporter (ABCB1) using HepaRG (AID 2283460). Conditions: mRNA level, 48 h; actives raise or lower the signal. As for the experimental part:
LTEA_HepaRG is a cell based, multiplexed-readout assay that uses HepaRG, a human liver cell line, with measurements taken at 48 hours after chemical dosing on a 96-well plate.LTEA_HepaRG_ABCB1 is one of 102 assay component(s) measured in the LTEA HepaRG cell culture assay. It is a marker of Steatosis/NR mediated transport.Data from the assay component LTEA_HepaRG_ABCB1 was analyzed into 1 endpoint. This assay endpoint, LTEA_HepaRG_ABCB1, was analyzed with bidirectional fitting relative to DMSO as the negative control and baseline of activity. Using a type of inducible reporter, measures of mRNA induction for gain or loss-of-signal activity can be used to understand regulation of transcription factor activity. To generalize the intended target to other relatable targets, this assay endpoint is annotated to the transporter intended target family, where the subfamily is ABC transporter.
A total of 1060 chemcials from the ToxCast library were tested in eight-point concentration-response experiments. Cell culture and cytotoxicity assays were conducted at Thermo Fisher Scientific's Custom Services facility (Madison, WI). A single lot of human HepaRG cells (Thermo Fisher Scientific, Frederick, MD) was used for the cell culture experiments. 96-well format collagen type I coated plates of human HepaRG cells were prepared using established methods. Briefly, cryopreserved HepaRG cells were thawed, plated at a density of approximately 100,000 cells/well in HepaRG Thaw, Plate, and General Purpose media (HPRG770, Thermo Fisher Scientific), and incubated for 48 hours. 0.5% DMSO was selected as vehicle control to balance the requisite need of DMSO in HepaRG cultures to maintain differentiation (for example, baseline metabolism, proportions of hepatocytes vs. cholangiocytes), while enabling further hepatic receptor pathway activation (for example, PXR and CAR) in response to chemical exposure. 48 hours after plating, the culture medium was replaced with HepaRG Serum-Free Incudtion Media. Cells were exposed to each test chemical in duplicate and maintained in CO2 incubators for another 48 hours. Chemical plates were thawed to room temperature and 200x concentrations of treatment groups were prepared. 8-point conentration-reponse curves were made with the highest exposure at 100 uM, followed by half-log dilutions, all in 0.5% DMSO. Each test plate contained variouse controls, induction positive controls (1mM phenobarbital), cytotoxicity positive controls ([…] aflatoxin B1), vehicle controls (0.5% DMSO), and total lysis controls (0.5% DMSO). Cell morphology images were taken using an Essen IncuCyte FLR automated microscope, with six 96-well plates imaged in about 24 minutes. Images were captured and exported and JPEG files. Spent culture media was transfered to black-well plates for the LDH assay, and remaining media was sorted at -80 C for later use. Cells were treated with RLT buffer and frozen until shipped for gene expression analysis. Total RNA was isolated from the cell suspension in 75 uL of Buffer RLT (Qiagen, Germantown, MD 20874) by Quintiles/Expression Analysis (Durham, NC) using a custom isolation procedure. Total RNA from each plate well was transferred to a preamplification plate. Fluidigm's 96.96 Dynamic ArrayTM (Fluidigm, Amsterdam, the Netherlands) technology was used for gene expression analyses by quantitative reverse transcription polymerase chain reaction (qRT-PCR, performed by Quintiles/Expression Analysis, Durham, NC)89. Standard TaqManTM Assays (Applied Biosystems/ThermoFisher Scientific, Foster City, CA) were used to assess the expression of 93 genes selected based on their selectivity and sensitivity to important hepatic receptors known to be modulated by environmental chemicals; importance in human hepatocyte functionality; and hepatotoxicity. […]
`CNC(=O)CSP(=S)(OC)OC`: the compound was classed as inactive.
Turning to `O=C(O)COc1ccc(Cl)cc1Cl`, the compound was classed as inactive.
Still for that read-out and setting: to `CC(C)OC(=O)Nc1cccc(Cl)c1` belongs “inactive”; to `O=S1OCC2C(CO1)C1(Cl)C(Cl)=C(Cl)C2(Cl)C1(Cl)Cl` (stereo not given), “inactive”.
`Clc1ccccc1-c1nnc(-c2ccccc2Cl)nn1`: the compound was called inactive.
Take `CNC(=O)Oc1cccc(N=CN(C)C)c1`: the call was inactive.
Regarding `O=[N+]([O-])c1c(Cl)c(Cl)c(Cl)c(Cl)c1Cl`, the result was inactive.
Same read-out and setting: to `COP(=S)(OC)Oc1ccc([N+](=O)[O-])cc1` belongs “inactive”; to `CNC(=O)/C=C(\C)OP(=O)(OC)OC`, “inactive”.
On to `C#CCN1C(=O)COc2cc(F)c(N3C(=O)C4=C(CCCC4)C3=O)cc21`, for which the concentration at half-maximal activity (AC50) – broadly, the concentration at which the activity in the assay is half-maximal – was 9.92 µM (active).
On to `CNC(=O)Oc1ccccc1OC(C)C`, for which the call was inactive.
As to `O=C(Nc1ccccc1)Nc1cnns1`, the compound was classed as inactive.
For the compound `CCOC1Oc2ccc(OS(C)(=O)=O)cc2C1(C)C` (stereo not given), the half-maximal activity concentration (AC50) is 35.2 µM (active).
On the same count and under the same terms, to `CC[C@H](C)[C@H]1O[C@]2(C=C[C@@H]1C)C[C@@H]1C[C@@H](C/C=C(\C)[C@@H](O[C@H]3C[C@H](OC)[C@@H](O[C@H]4C[C@H](OC)[C@@H](O)[C@H](C)O4)[C@H](C)O3)[C@@H](C)/C=C/C=C3\CO[C@@H]4[C@H](O)C(C)=C[C@@H](C(=O)O1)[C@]34O)O2` (tested in a mixture with another compound) belongs 55.2 µM (active); to `CCC(C)(NC(=O)c1cc(Cl)c(C)c(Cl)c1)C(=O)CCl` (stereo not given), 89.8 µM (active).
As to `O=C(NC(=O)c1c(F)cccc1F)Nc1ccc(OC(F)(F)C(F)OC(F)(F)F)c(Cl)c1` (stereo not given), the call was inactive.
Still for that read-out and setting: to `CCN(CC)C(=O)SCc1ccc(Cl)cc1` belongs “inactive”; to `CCC(C)(C)C(=O)OC1=C(c2ccc(Cl)cc2Cl)C(=O)OC12CCCCC2`, “inactive”.
Regarding `O=C(O)CCCOc1ccc(Cl)cc1Cl`, the compound was called inactive.
For the compound `CC(C)(C)C(O)C(Oc1ccc(Cl)cc1)n1cncn1` (stereo not given), the concentration at half-maximal activity (AC50) is 4.64 µM (active) and 7.44 µM (active) and 3.5 µM (active).
As for `N#CN`, the compound was called inactive.
As to `OCCOc1ccccc1`, the result was inactive.
The same measure, in the same setting: for `O=C(O)C(F)(F)C(F)(F)C(F)(F)C(F)(F)C(F)(F)C(F)(F)C(F)(F)F` the value was “inactive”.
Consider `CC1(C)C(C=C(Cl)Cl)C1C(=O)OC(C#N)c1ccc(F)c(Oc2ccccc2)c1` (stereo not given), for which the concentration at half-maximal activity (AC50) is 24.5 µM (active).
On to `CCCN(CCC)c1c([N+](=O)[O-])cc(C(F)(F)F)cc1[N+](=O)[O-]`, for which the compound was called inactive.
Still for that read-out and setting: to `CCOCN(C(=O)CCl)c1c(C)cccc1CC` belongs “inactive”.
For the compound `C[C@H]1[C@H](c2ccc(Cl)cc2)SC(=O)N1C(=O)NC1CCCCC1`, the AC50 was 32.8 µM (active).
Consider `O=S(=O)(O)C(F)(F)C(F)(F)C(F)(F)C(F)(F)C(F)(F)C(F)(F)C(F)(F)C(F)(F)F`, for which the compound was classed as inactive.
In the case of `CC(C)(C)C(O)/C(=C\c1ccc(Cl)cc1Cl)n1cncn1` (stereo not given), the AC50 is 84.4 µM (active).
As for `Oc1cc(Cl)ccc1Oc1ccc(Cl)cc1Cl`, the call was inactive.
Same read-out and setting: for `CN1CSC(=S)N(C)C1` the value was “inactive”.
In the case of `CCC(C)Nc1c([N+](=O)[O-])cc(C(C)(C)C)cc1[N+](=O)[O-]` (stereo not given), the half-maximal activity concentration (AC50) is 13 µM (active).
For the compound `CCc1ccc(C(=O)NN(C(=O)c2cc(C)cc(C)c2)C(C)(C)C)cc1`, the AC50 was 13.3 µM (active).
Turning to `N#Cc1c(Cl)c(Cl)c(Cl)c(C#N)c1Cl`, the compound was classed as inactive.
Take `CC1(c2ccc(Oc3ccccc3)cc2)OC(=O)N(Nc2ccccc2)C1=O` (stereo not given): the compound was called inactive.
For `COP(=S)(OC)Oc1ccc(SC)c(C)c1`, the compound was called inactive.
Same read-out and setting: to `O=C1c2ccccc2C(=O)N1SC(Cl)(Cl)Cl` belongs “inactive”; to `Cc1[nH]c(=O)n(C(C)(C)C)c(=O)c1Cl`, “inactive”; to `Oc1ccc(Cl)cc1Cc1ccccc1`, “inactive”.
Still for that read-out and setting: for `COP(=O)(OC)OC=C(Cl)Cl` the value was “inactive”.
